Drawing on PubChem BioAssay (NCI), this text covers growth for eleven molecules.

Compounds without any hit were thinned out: in the full panel of roughly 83,000, 20% have a hit.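 Cell lines were cultured in 96-well plates, exposed to a single compound concentration, and assessed for percent growth 48 hours later.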 Values without a mark were called inactive. The source made the active and inactive calls. The calls were made as follows: active = growth percent below 10; inactive = the rest.

Assay in all cases: NCI-60 one-dose screen, 48 h (100 = growth as untreated, 0 = no growth, -100 = all killed)
Test [1] has as its system DU-145 prostate. Conditions: 10 µM unless noted.
The test system of test [2] is K-562 leukemia. Particulars: 10 µM unless noted.
Test [3] deals with MALME-3M melanoma. Particulars: 10 µM unless noted.
Test [4] deals with MDA-MB-231 breast. Particulars: 10 µM unless noted.
The test system of test [5] is RXF 393 renal. Conditions: 10 µM unless noted.
The subject of test [6] is SF-268 CNS. Conditions: 10 µM unless noted.
Test [7] relates to SF-295 CNS. Conditions: 10 µM unless noted.
For test [8], the system named is SF-539 CNS. Conditions: 10 µM unless noted.
Test [9] relates to UACC-257 melanoma. Conditions: 10 µM.
In test [10] the test system is M14 melanoma. Conditions: 10 µM unless noted.

Take `COc1cc(C(=O)C[n+]2ccc3ccccc3c2)cc(OC)c1OC`: the growth in [1] is 105%; in [2], 91.7%; in test [3] it was 91.5%; in test [4], 93.3%; in [5], 101%; in [6] it was 100%. Further, the growth in [7] was 100%; in test [8], 100%; in test [9] it was 103%; in [10] it was 98.1%.

Take `COC1=C(c2ccccc2)C(=O)C(OC)=C(c2ccccc2)C1=O`: the growth in [1] was 117%; in test [2], 77.2%; in test [3], 112%; in test [4] it was 94.5%; in [5], 106%; in test [6], 106%. In addition, the growth in test [7] was 100%; in test [8], 102%; in [10] it was 98.9%.

As to `COc1c([C@@H](CC(C)C)OC(C)=O)ccc2c1C(=O)OCc1cc(C)cc(O)c1O2`, the growth in test [1] is 26.7%; in [2], 16.9%; in test [3], 19%; in test [4] it was 35.7%; in [5] it was 64.1%; in test [6], 33%. The growth in test [7] is 31.8%; in test [8], 55.6%; in test [10], 44.3%.

Regarding `Cn1c2ccccc2c2c3c(c4c5ccc(Br)cc5oc4c21)C(=O)N(O)C3=O`, the growth in test [1] was 86.1%; in test [2] it was 61.7%; in [3], 113%; in test [4], 94.5%; in [6] it was 78.6%; in test [7], 53.4%. Besides, the growth in test [8] is 96.2%; in [9], 94.2%; in test [10] it was 89.3%.

As for `COc1ccccc1N1CCN(C2=NN=C(c3cccc(Cl)c3)c3ccccc3C2)CC1`, the growth in [1] was 2.18% (active); in test [2] it was 3.9% (active); in test [3] it was 44.9%; in test [4], -3.39% (active); in [6], 22.6%; in [7], 19.3%. In addition, the growth was -11.6% (active) in test [8], 56.3% in test [9] and 6.83% (active) in test [10].

For `N#C/C(=C\c1ccc(-c2ccc(F)cc2)o1)C(=O)Nc1ncc(Cc2ccc(Cl)cc2Cl)s1`, the growth in [1] is -46.5% (active); in test [2] it was 15.5%; in test [3] it was -52.7% (active); in test [4] it was 20.1%; in [6], 1.24% (active); in [7], 3.15% (active). Also, the results for the growth in test [8], in test [9] and in test [10] were -2.12% (active), 84.1% and 2.18% (active), respectively.

Take `COc1ccc2oc3c4[nH]c5ccccc5c4c4c(c3c2c1)C(=O)N(O)C4=O`: the growth in test [1] is 101%; in test [2] it was 98.3%; in [3] it was 105%; in test [4], 95.7%; in test [6], 100%; in test [7] it was 106%. Also, the growth in test [8] is 98%; in test [9] it was 106%; in test [10] it was 102%.

In the case of `CCN1CCN(c2cc(C(=O)Nc3nc4ccc(Oc5ccnc(C(=O)NC)c5)cc4s3)cc(C(F)(F)F)c2)CC1`, the growth was 85.8% in test [1]; 55.3% in [2]; 75.7% in test [3]; 86.2% in test [4]; -15.6% (active) in test [5]; 92.7% in [6]. Moreover, the growth in [7] was 83%; in test [8], 92.9%; in test [9], 94.2%; in test [10], 67.7%.

In the case of `Cc1cc(O)c2c(c1)C(=O)C(c1c(C)cc3c(c1O)C(=O)C=CC3=O)=CC2=O`, the growth is 72.8% in [1]; 15.4% in [2]; -15.2% (active) in test [3]; 62.8% in [4]; 20.2% in test [5]; 96.8% in [6]. Besides, the figures for the growth in [7], in test [8] and in [10] were 107%, 108% and 93.1%, respectively.

On to `CC(=O)NC(C)(C)C(=O)N1CCC[C@H]1C(=O)NC(C)(C)C(=O)N[C@@H](C)C(=O)NC(C)(C)C(=O)NC(C)(C)C(=O)N[C@@H](CCC(N)=O)C(=O)NC(C)(C)C(=O)N[C@H](C(=O)NC(C)(C)C(=O)NCC(=O)N[C@@H](CC(C)C)C(=O)NC(C)(C)C(=O)N1CCC[C@H]1C(=O)N[C@H](C(=O)NC(C)(C)C(=O)NC(C)(C)C(=O)N[C@@H](CCC(N)=O)C(=O)N[C@@H](CCC(N)=O)C(=O)N[C@H](CO)Cc1ccccc1)C(C)C)C(C)C`, for which the growth in test [1] was 43.5% [4.25 µM]; in test [2], 22.2% [4.25 µM]; in [3], -10.6% [4.25 µM] (active); in [4], 36.5% [4.25 µM]; in [5], 18% [4.25 µM]; in test [6], 32.9% [4.25 µM]. The figures for the growth in [7], in test [8] and in test [10] were 22.2% [4.25 µM], 24.5% [4.25 µM] and 51.3% [4.25 µM], respectively.

On to `Cc1cc(-c2ccc3nc(N)sc3c2)nc2ccc3[nH]ncc3c12`, for which the growth in test [1] was 48.1%; in test [2], 21.1%; in test [3] it was 33.4%; in test [4] it was 46.2%; in test [5], 47%; in test [6], 49.5%. Further, the growth was 29.2% in test [7], 20.9% in test [8], 46.4% in [9] and 19.7% in test [10].
